Data reported in PubChem BioAssay (NCATS).
Results filed as inconclusive are left out. Calls of active or inactive are those of the source. Unless noted, the call rests on the fitted dose curve; in most records, active means well fitted curve in the direction sought with a large enough effect; inconclusive means small, poorly fitted or top-dose-only effect, or another doubt; inactive means no such curve, though single readings can be large; an effect the other way counts as inactive or inconclusive.

What was measured:
[1] = Validation screen for small molecules that induce genotoxicity in human embryonic kidney (HEK293T) cells expressing luciferase-tagged ELG1 (AID 493106); further: potency means the concentration at half of the fitted maximal effect
Outline: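 ELG1-luciferase reporter readout (ONE-Glo, 30 min, room temperature) after 16 hr compound treatment at 37 °C of HEK293T cells at 2,000 per well. Rising luminescence flags genotoxic stress.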

[2] = biological target: Thyrotropin-releasing hormone receptor (Homo sapiens) (UniProt P34981); assay: qHTS for Small Molecule Agonists and Allosteric Enhancers of Human TRH Receptor: Validation Screen for Agonists (AID 493127;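 active means calcium activation more than 3 SD above the typical response in the agonist read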;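 further: intracellular calcium rise by fluo-8 fluorescence before TRH EC20 addition; 0% is about no effect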); settings: TRH receptor agonist cell assay; at 2 µM; stronger effect = higher value
Outline: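 Compound-evoked intracellular calcium release in fluo-8-loaded TRHR cells, read kinetically on FDSS (Ex 480/Em 530, 1 s/cycle) after 23 nL pintool transfer. Agonist phase preceded 10 nM TRH EC20 addition.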

[3] = Nrf2 qHTS screen for inhibitors: Validation (AID 493153; active means well fitted inhibition curve with a large enough effect in the main read-out, with a control signal flat, not every such curve was filed as active; further: potency means the concentration at half of the fitted maximal effect); settings: Potency: luciferase luminescence; viability change: measured here: cytotoxicity max response
Outline: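 Concentration-response on A549 ARE_Fluc reporter cells exposed 18-24 h at 37 C, 5% CO2. Cytotoxicity read first by CellTiter-Fluor fluorescence (Ex 405/Em 525), then Nrf2 inhibition by BugLite luminescence after 15 min.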

[4] = qHTS for Inhibitors of Cell Surface uPA Generation: Validation Assay (AID 493164);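 further: RAW 264.7 macrophage cells exposed to compound for 18 h; 0% is about no effect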
Outline: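 ATP-Lite luminescence read-out: ATP remains high when uPA activity-dependent LF translocation into the cytoplasm is blocked. RAW 264.7 cells, 18 h compound exposure at 37 C; 7-point titration, 2.45 nM to 38.3 uM final.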

[5] = Validation screen for small molecules that induce DNA re-replication in SW480 colon adenocarcinoma cells (AID 504364); further: potency means the concentration at half of the fitted maximal effect
Outline: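 Image-based DNA content read-out: Hoechst stain 40 min, total nuclear fluorescence intensity (ex 405 nm, em 500-530 nm) after 48 h compound exposure of 250 SW480 cells/well at 37 C, 5% CO2, versus DMSO vehicle.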

[6] = biological target: Phosphoglycerate kinase, glycosomal (Trypanosoma brucei brucei) (UniProt P07378); assay: qHTS Validation Assay to Find Inhibitors of Phosphoglycerate Kinase (AID 504547); further: potency means the concentration at half of the fitted maximal effect
Outline: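 In TEA buffer (100mM, pH 7.6) containing 5mM MgCl2 and 0.01% Tween-20, the GAPDH-coupled PGK reaction proceeded for 60 minutes at room temperature before a single luminescence reading using Kinase-Glo Plus.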

[7] = biological target: Galactokinase (Homo sapiens) (UniProt P51570); assay: qHTS Validation Assay for Inhibitors of Human Galactokinase (GALK) (AID 493189); further: potency means the concentration at half of the fitted maximal effect
Outline: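 Enzyme activity is inferred from ATP consumption: human GALK phosphorylates galactose (100 uM) using 35 uM ATP for 1 h at room temperature, and luciferase-based Kinase-Glo Plus reports unconsumed ATP.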

[8] = biological target: Peptidyl-prolyl cis-trans isomerase NIMA-interacting 1 (Homo sapiens) (UniProt Q13526); assay: qHTS Validation Assay to Find Inhibitors of Pin1 (AID 504536; active means well fitted inhibition curve with a large enough effect in the polarisation, with a control signal flat, not every such curve was filed as active; the % refers to the polarisation; further: potency means the concentration at half of the fitted maximal effect)
Outline: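 Fluorescence polarization competition: compounds (titration) displace HiFluor-488-labeled Pin1-1b peptide from Pin1 (0.3 uM final) in pH 7.5 HEPES buffer with DTT, 10 min at room temperature; %Activity normalized to no-enzyme wells, curves fitted.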

Phosphoglycerate kinase, glycosomal (Trypanosoma brucei brucei), sequence (P07378 whole entry, looked up): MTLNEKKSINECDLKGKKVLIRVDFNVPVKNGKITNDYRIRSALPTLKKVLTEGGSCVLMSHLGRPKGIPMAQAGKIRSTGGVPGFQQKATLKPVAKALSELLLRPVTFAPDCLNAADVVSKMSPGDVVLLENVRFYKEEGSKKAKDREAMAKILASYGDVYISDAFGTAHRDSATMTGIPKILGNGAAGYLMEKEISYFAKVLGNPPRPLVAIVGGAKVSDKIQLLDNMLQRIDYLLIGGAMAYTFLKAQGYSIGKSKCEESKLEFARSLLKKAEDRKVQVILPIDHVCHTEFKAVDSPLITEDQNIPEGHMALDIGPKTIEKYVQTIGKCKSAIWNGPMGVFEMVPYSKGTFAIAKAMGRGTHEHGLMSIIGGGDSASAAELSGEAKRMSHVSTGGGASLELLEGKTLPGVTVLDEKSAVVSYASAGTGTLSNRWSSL
Thyrotropin-releasing hormone receptor (Homo sapiens), sequence (P34981 whole entry, looked up): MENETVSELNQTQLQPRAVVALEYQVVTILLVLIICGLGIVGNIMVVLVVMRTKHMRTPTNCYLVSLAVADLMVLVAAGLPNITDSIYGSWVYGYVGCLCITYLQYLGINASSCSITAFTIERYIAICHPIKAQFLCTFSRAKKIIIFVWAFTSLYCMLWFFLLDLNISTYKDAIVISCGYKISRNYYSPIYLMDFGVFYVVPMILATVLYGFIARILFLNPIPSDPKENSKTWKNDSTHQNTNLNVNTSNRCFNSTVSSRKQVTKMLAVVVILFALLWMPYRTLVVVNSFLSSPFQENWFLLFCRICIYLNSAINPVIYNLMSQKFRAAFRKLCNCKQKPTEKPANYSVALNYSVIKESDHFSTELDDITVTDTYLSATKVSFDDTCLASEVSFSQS
Galactokinase (Homo sapiens), sequence (P51570 whole entry, looked up): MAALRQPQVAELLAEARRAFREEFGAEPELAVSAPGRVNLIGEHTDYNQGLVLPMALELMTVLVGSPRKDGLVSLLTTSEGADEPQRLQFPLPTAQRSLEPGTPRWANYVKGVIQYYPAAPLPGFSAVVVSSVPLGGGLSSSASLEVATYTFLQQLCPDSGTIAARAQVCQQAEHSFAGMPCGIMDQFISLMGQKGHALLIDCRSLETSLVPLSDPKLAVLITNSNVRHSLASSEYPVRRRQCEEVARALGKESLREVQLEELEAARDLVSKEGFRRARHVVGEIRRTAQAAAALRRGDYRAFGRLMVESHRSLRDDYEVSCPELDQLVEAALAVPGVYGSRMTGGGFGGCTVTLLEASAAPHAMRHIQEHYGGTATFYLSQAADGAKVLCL
Peptidyl-prolyl cis-trans isomerase NIMA-interacting 1 (Homo sapiens), sequence (Q13526 whole entry, looked up): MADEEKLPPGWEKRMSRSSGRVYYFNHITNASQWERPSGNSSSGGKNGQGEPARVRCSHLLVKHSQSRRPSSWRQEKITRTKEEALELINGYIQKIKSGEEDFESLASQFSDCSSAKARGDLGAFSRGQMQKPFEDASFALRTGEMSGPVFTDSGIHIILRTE

Cn1cc(C2=C(c3ccc(Cl)cc3Cl)C(=O)NC2=O)c2ccccc21
inactive: Potency [1] | activation [2] 29.6% | Potency [3] | outcome [4] | Potency [5] | Potency [6]
-10.9%: viability change [3]

O=C(c1cc(O)c(O)c([N+](=O)[O-])c1)c1ccccc1F
inactive: Potency [1] | activation [2] -0.125% | outcome [4] | Potency [7] | Potency [5]

COc1cccc(C(=O)NCCN2CCN(c3ccc(Cl)cc3)CC2)c1
inactive: Potency [1] | activation [2] 0.562% | Potency [3] | outcome [4] | Potency [5] | Potency [8] | Potency [6]
-10%: viability change [3]

Oc1cc2c(cc1O)CN(C(=S)NCCc1ccc(Cl)cc1)CCC2
-1.93%: viability change [3]
inactive: Potency [1] | activation [2] 2.62% | Potency [3] | outcome [4] | Potency [8] | Potency [6]

O=C(/C=C/c1ccc(O)cc1)c1ccc(O)cc1O
-0.936%: viability change [3]
inactive: activation [2] -5.19% | Potency [3] | outcome [4] | Potency [7] | Potency [8]
active: Potency [1] 8.2 µM

COc1ccccc1N1CCN(CCN(C(=O)c2ccc(I)cc2)c2ccccn2)CC1
inactive: Potency [1] | outcome [4]
-4.45%: viability change [3]
active: Potency [3] 14.6 µM

COc1ccc(NC(=O)/C=C/c2ccc(Cl)cc2)cc1
inactive: activation [2] 1.19% | Potency [3] | outcome [4] | Potency [7] | Potency [5] | Potency [8]
-1.36%: viability change [3]
active: Potency [1] 2.59 µM

O=C1C(SCCO)=C(SCCO)C(=O)c2ccccc21
inactive: Potency [1] | activation [2] -3.25% | outcome [4]
active: Potency [7] 25.1 µM

CN(C)c1ccc(/C=C2\C(=O)Nc3ccccc32)cc1
active: Potency [1] 1.83 µM
inactive: activation [2] -8.75% | outcome [4] | Potency [7] | Potency [5] | Potency [8]

CN1CC(=O)N/C1=N/C(=O)Nc1cccc(Cl)c1
inactive: Potency [1] | Potency [3] | outcome [4] | Potency [8]
-1.94%: viability change [3]

N#C/C(=C\c1ccc(O)c(O)c1)C(=O)NCCCc1ccccc1
-10.3%: viability change [3]
inactive: Potency [1] | activation [2] 0.625% | Potency [3] | outcome [4] | Potency [7]

NC[C@@H]1O[C@H](C23CC4CC(CC(C4)C2)C3)Cc2c1ccc(O)c2O
inactive: Potency [1] | activation [2] 8.12% | outcome [4] | Potency [7] | Potency [5] | Potency [8] | Potency [6]

CN1CCc2cccc3c2C1Cc1ccc(O)c(O)c1-3 (stereo not given)
0.0644%: viability change [3]
inactive: Potency [1] | activation [2] 0.125% | Potency [3] | outcome [4] | Potency [7] | Potency [6]

NO
4.95%: viability change [3]
inactive: Potency [1] | Potency [3] | outcome [4] | Potency [7] | Potency [5] | Potency [8] | Potency [6]

O=C(/C=C/c1ccc(O)c(O)c1)OCCc1ccccc1
-1.73%: viability change [3]
inactive: activation [2] 0.812% | Potency [3] | outcome [4] | Potency [8] | Potency [6]
active: Potency [1] 20.6 µM

O=C(O)[C@@H]1C[C@H](C(=O)O)N1
inactive: Potency [1] | activation [2] -0.25% | Potency [3] | outcome [4] | Potency [7] | Potency [5] | Potency [6]
12.1%: viability change [3]

NC(=O)C1=CN(C2OC(COP(=O)(O)OP(=O)(O)OC[C@H]3O[C@@H](n4cnc5c(N)ncnc54)[C@H](OP(=O)(O)O)[C@@H]3O)C(O)C2O)C=CC1 (stereo not given in full)
inactive: Potency [1] | Potency [3] | outcome [4] | Potency [6]
active: Potency [8] 5.36 µM
5.72%: viability change [3]

CCCCCCCC/C=C\CCCCCCCC(=O)NCCO
1.03%: viability change [3]
inactive: Potency [1] | activation [2] 1.25% | Potency [3] | outcome [4] | Potency [5] | Potency [8] | Potency [6]

Cc1ccc(O)c(N=Nc2ccccc2)n1
inactive: activation [2] 0.875% | Potency [3] | outcome [4] | Potency [5]
0.002%: viability change [3]
active: Potency [1] 2.59 µM | Potency [6] 10.7 µM

C#CCN1C(C)=C(C(=O)OC)C(c2cccc([N+](=O)[O-])c2)C(C(=O)OCC)=C1C (stereo not given)
-0.517%: viability change [3]
inactive: Potency [1] | activation [2] -10.2% | Potency [3] | outcome [4] | Potency [7] | Potency [5] | Potency [8] | Potency [6]

CCCCCCCCCCCCCCCC(=O)NCC(COP(=O)([O-])OCC[N+](C)(C)C)OCC (stereo not given)
active: Potency [1] 18.3 µM
inactive: activation [2] 0.812% | Potency [3] | outcome [4] | Potency [7] | Potency [6]
10.8%: viability change [3]

COc1ccccc1N1CCN(CCCCNS(=O)(=O)c2cccc3c(N(C)C)cccc23)CC1
active: Potency [5] 14.6 µM
inactive: Potency [1] | activation [2] -3.25% | outcome [4] | Potency [6]

COc1cc2nc(N3CCN(C(=O)OCc4ccccc4)C(C(=O)NC(C)(C)C)C3)nc(N)c2cc1OC (stereo not given)
inactive: Potency [1] | activation [2] -3.06% | Potency [3] | outcome [4] | Potency [8] | Potency [6]
-20.4%: viability change [3]

CCCn1c(=O)c2[nH]c(-c3ccc(OCC(=O)NCCN)cc3)nc2n(CCC)c1=O
10.5%: viability change [3]
inactive: Potency [1] | activation [2] 0.688% | Potency [3] | outcome [4] | Potency [7] | Potency [5] | Potency [8] | Potency [6]

Fc1cccc(/C=N/N=C/c2cccc(F)c2)c1
inactive: activation [2] -7.56% | Potency [3] | outcome [4] | Potency [7] | Potency [5] | Potency [8]
active: Potency [1] 23.1 µM
1.98%: viability change [3]

C[N+]1(C)CCC(OC(=O)C(c2ccccc2)c2ccccc2)CC1
1.14%: viability change [3]
inactive: Potency [1] | Potency [3] | outcome [4] | Potency [8] | Potency [6]

CN1CCc2ccccc2Cc2[nH]c3ccccc3c2CC1
inactive: Potency [1] | activation [2] 0.5% | Potency [3] | outcome [4] | Potency [7] | Potency [5] | Potency [6]
-10.2%: viability change [3]

Nc1ncnc2c1ncn2[C@@H]1O[C@H](COP(=O)(O)OP(=O)(O)OP(=O)(O)OP(=O)(O)OC[C@@H]2O[C@H](n3cnc4c(N)ncnc43)[C@@H](O)[C@H]2O)[C@@H](O)[C@H]1O
2.98%: viability change [3]
inactive: Potency [1] | Potency [3] | outcome [4] | Potency [8]

CCN1/C(=C/C(C)=O)Sc2ccc(OC)cc21
-5.53%: viability change [3]
inactive: Potency [1] | activation [2] -4.31% | Potency [3] | outcome [4] | Potency [7] | Potency [5] | Potency [8]

N#C/C(=C\c1c[nH]c2ccccc12)C(=O)c1ccc(O)c(O)c1
-8.11%: viability change [3]
inactive: Potency [1] | activation [2] 0.438% | Potency [3] | outcome [4]

OC[C@H]1O[C@@H](n2cnc3c(NC4CCCCC4)ncnc32)[C@H](O)[C@@H]1O
2.64%: viability change [3]
inactive: Potency [1] | activation [2] 0.562% | Potency [3] | outcome [4] | Potency [7] | Potency [5] | Potency [8]
